Measurements reported in PubChem BioAssay (EPA / NIEHS).
“And” between values parts separate entries of the source, which are not always exact repeats. Identical values can stand only once. Inconclusive results are not listed. The source made the active and inactive calls. How the source made its calls, unless noted: active means hit-call score of the fitted dose curve at least 0.9, where 1 is the maximum; inactive means score below 0.9.

Assays:
[1] = target: Glucocorticoid receptor (Homo sapiens) (UniProt P04150); experiment: ATG_GR_TRANS: Attagene TRANS-FACTORIAL HepG2 Assay for human Glucocorticoid Receptor (GR) (AID 2282978; active means hit-call score of the fitted dose curve at least 0.9, where 1 is the maximum;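 further: activators score as hits since higher reporter transcript over DMSO is fitted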); settings: HepG2 Attagene TRANS GR reporter, mRNA transcription
Outline: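 Exogenous NR-GAL4 fusion activity was assessed through induced GAL4-UAS reporter transcripts in transfected human HepG2 cells, quantified after 24 h by RT-PCR and fluorescent capillary electrophoresis with DMSO as baseline.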

[2] = target: Bile acid receptor (Homo sapiens) (UniProt Q96RI1); experiment: ATG_FXR_TRANS: Attagene TRANS-FACTORIAL HepG2 Assay for Farnesoid X Receptor (FXR) (AID 2282979; active means hit-call score of the fitted dose curve at least 0.9, where 1 is the maximum;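 further: hits raise reporter mRNA above DMSO so AC50 marks FXR activation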); settings: HepG2 Attagene TRANS FXR-GAL4 reporter transcription
Outline: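 HepG2 cells were transiently transfected with GAL4-UAS reporters driven by chimeric NR-Gal4 proteins and dosed for 24 h. Reporter mRNA was quantified by RT-PCR, fluorescent labelling, HpaI digestion and capillary electrophoresis, with gain of signal scored versus DMSO.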

[3] = target: Oxysterols receptor LXR-alpha (Homo sapiens) (UniProt Q13133); experiment: ATG_LXRa_TRANS: Attagene TRANS-FACTORIAL HepG2 Assay for human Liver X Receptor alpha (LXRa) (AID 2282980; active means hit-call score of the fitted dose curve at least 0.9, where 1 is the maximum); settings: HepG2 Attagene TRANS reporter, LXRa transactivation
Outline: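 HepG2 cells transiently transfected with GAL4-UAS reporter units for chimeric NR-Gal4 proteins, exposed to chemicals for 24 h. Reporter mRNA quantified by RT-PCR and capillary electrophoresis; gain of signal fitted relative to DMSO.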

[4] = target: Oxysterols receptor LXR-beta (Homo sapiens) (UniProt P55055); experiment: ATG_LXRb_TRANS: Attagene TRANS-FACTORIAL HepG2 Assay for human Liver X Receptor beta (LXRb) (AID 2282981; active means hit-call score of the fitted dose curve at least 0.9, where 1 is the maximum); settings: HepG2 Attagene TRANS GAL4-LXRb reporter, mRNA
Outline: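 HepG2 cells transiently transfected with multiple reporter transcription units carrying chimeric NR-Gal4 proteins acting on GAL4-UAS reporters; compound exposure 24 h. Reporter mRNA quantified by RT-PCR, 6-FAM labelling, HpaI digestion and capillary electrophoresis; gain of signal versus DMSO.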

[5] = target: Hepatocyte nuclear factor 4-alpha (Homo sapiens) (UniProt P41235); experiment: ATG_HNF4a_TRANS: Attagene TRANS-FACTORIAL HepG2 Assay for human Hepatocyte Nuclear Factor 4 alpha (HNF4a) (AID 2282982; active means hit-call score of the fitted dose curve at least 0.9, where 1 is the maximum); settings: HepG2 HNF4a transactivation reporter, mRNA readout
Outline: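 HepG2 cells transiently transfected with multiplexed GAL4-UAS reporter units responsive to chimeric NR-GAL4 proteins; compound exposure 24 h. Reporter mRNA quantified by RT-PCR, 6-FAM labelling, HpaI digestion and capillary electrophoresis; gain of signal versus DMSO baseline.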

[6] = ATG_M_32_TRANS: Attagene TRANS-FACTORIAL HepG2 Assay for M32 Transcription Factor (Internal Marker) (AID 2282984; active means hit-call score of the fitted dose curve at least 0.9, where 1 is the maximum;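 further: transcript level of a background control reporter unit measured by RT-PCR and capillary electrophoresis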); settings: HepG2 Attagene TRANS M32 internal marker reporter
Outline: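 HepG2 cells transiently transfected with multiple GAL4-UAS reporter transcription units, dosed for 24 hours; reporter mRNA quantified by RT-PCR, 6-FAM primer extension, HpaI digestion and capillary electrophoresis. Gain-of-signal fitted versus DMSO baseline; internal background-control marker.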

[7] = target: Nuclear receptor subfamily 4 group A member 2 (Homo sapiens) (UniProt P43354); experiment: ATG_NURR1_TRANS: Attagene TRANS-FACTORIAL HepG2 Assay for human Nuclear Receptor Related Protein 1 (NURR1) (AID 2282985; active means hit-call score of the fitted dose curve at least 0.9, where 1 is the maximum); settings: HepG2 Attagene TRANS reporter, mRNA readout
Outline: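 HepG2 cells transiently transfected with GAL4-UAS reporter units and chimeric NR-Gal4 constructs; chemical exposure 24 h. Reporter mRNA quantified by RT-PCR, fluorescent labelling and capillary electrophoresis; gain of signal fitted relative to DMSO baseline.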

[8] = target: Nuclear respiratory factor 1 (Homo sapiens) (UniProt Q16656); experiment: ATG_NRF1_CIS: Attagene CIS-FACTORIAL HepG2 Assay for human Nuclear Respiratory Factor 1 (NRF1) Orphan Gene (AID 2282987); settings: HepG2 NRF1 cis-element reporter, Attagene multiplex; actives raise or lower the signal
Outline: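 Using DMSO as baseline, gain- or loss-of-signal was fitted for reporter mRNA levels in HepG2 cells transiently transfected with cis-regulated reporter units. Samples were taken 24 h after dosing and read by RT-PCR with capillary electrophoresis.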

[9] = target: Myc proto-oncogene protein (Homo sapiens) (UniProt P01106); experiment: ATG_Myc_CIS: Attagene CIS-FACTORIAL HepG2 Assay for human Myelocytomatosis (Myc) Proto-Oncogene Transcription Factor (AID 2282990); settings: HepG2, Attagene cis-reporter transcription factor activity; actives raise or lower the signal
Outline: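 DMSO-normalised, bidirectionally fitted reporter mRNA signal. HepG2 cells transfected with cis reporter constructs, treated 24 h; transcripts detected by RT-PCR, 6-FAM primer extension and CE.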

[10] = ATG_NF_kB_CIS: Attagene CIS-FACTORIAL HepG2 Assay for human Nuclear Factor Kappa B (NF-kB) (AID 2282991); settings: HepG2 Attagene cis-factorial NF-kB reporter mRNA; actives raise or lower the signal
Outline: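 Endpoint from a 52-component multiplexed HepG2 reporter panel: cis-regulated transcription units transiently transfected, 24 h dosing, reporter mRNA quantified by RT-PCR and capillary electrophoresis, scored as increase or decrease against DMSO.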

[11] = ATG_NRF2_ARE_CIS: Attagene CIS-FACTORIAL HepG2 Assay for human Nuclear Factor Erythroid 2 Related Factor 2 (NFR2) response to Antioxidant Response Elements (ARE) (AID 2282992); settings: HepG2 Attagene ARE/NRF2 reporter, transcription factor activity; actives raise or lower the signal;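 on AC50: reporter mRNA level measured by RT-PCR and capillary electrophoresis fluorescence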
Outline: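 Multiplexed reporter mRNA profiling in HepG2 after a 24 h chemical exposure. Curves fitted in both directions relative to DMSO negative control.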

[12] = ATG_Oct_MLP_CIS: Attagene CIS-FACTORIAL HepG2 Assay for human Octamer-Binding Transcription Factor (Oct) (AID 2282993); settings: HepG2 Attagene cis-factorial Oct reporter, mRNA; actives raise or lower the signal
Outline: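 Multiplexed cis-reporter assay in human liver HepG2 cells, 24 h incubation. Reporter RNA amplified and labelled, then resolved by capillary electrophoresis; DMSO serves as negative control and baseline.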

[13] = target: Cellular tumor antigen p53 (Homo sapiens) (UniProt P04637); experiment: ATG_p53_CIS: Attagene CIS-FACTORIAL HepG2 Assay for human p53 Transcription Factor (AID 2282994); settings: HepG2 p53 cis-element reporter, Attagene mRNA; actives raise or lower the signal
Outline: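 Multiplexed reporter mRNA assay in human HepG2 liver cells; cis-regulated units report endogenous factor activity. Values come from bidirectional curve fitting against DMSO negative control after 24 h treatment.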

[14] = target: Transcriptional activator Myb (Homo sapiens) (UniProt P10242); experiment: ATG_Myb_CIS: Attagene CIS-FACTORIAL HepG2 Assay for human Myeloblastosis (Myb) Proto-Oncogene Transcription Factor (AID 2282986); settings: HepG2 Attagene CIS-FACTORIAL Myb reporter transcription; actives raise or lower the signal
Outline: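 In this HepG2 transient-transfection format, cis-regulated reporter mRNA is quantified 24 h post-dosing by RT-PCR with capillary electrophoresis, fitted bidirectionally to DMSO baseline.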

[15] = BSK_3C_TissueFactor: BioMAP Diversity Plus: 3C Assay for Tissue Factor Biomarker Activity (AID 2282997); settings: BioMAP 3C HUVEC, tissue factor biomarker readout; actives raise or lower the signal
Outline: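 HUVEC were treated 24 h, then surface tissue factor measured by ELISA and fitted bidirectionally against DMSO. Parallel SRB total-protein staining assessed overt cytotoxicity at the same time point.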

[16] = BSK_3C_uPAR: BioMAP Diversity Plus: 3C Assay for Urokinase-type plasminogen activator receptor (uPAR) Biomarker Activity (AID 2282998); settings: BioMAP 3C HUVEC, uPAR biomarker ELISA; actives raise or lower the signal
Outline: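 Dose primary human umbilical vein endothelial cells, incubate 24 h, measure cell-surface uPAR by ELISA, then fit the signal in both directions against the DMSO negative control.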

[17] = BSK_3C_VCAM1: BioMAP Diversity Plus: 3C Assay for Vascular cell adhesion molecule 1 (VCAM1) Biomarker Activity (AID 2282999); settings: BioMAP 3C HUVEC, VCAM1 ELISA, cytokine-stimulated; actives raise or lower the signal
Outline: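 Human umbilical vein endothelial cells were dosed with compound for 24 h, after which cell-surface VCAM-1 was quantified by ELISA. Bidirectional curve fitting used DMSO as negative control and activity baseline.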

[18] = BSK_4H_Eotaxin3: BioMAP Diversity Plus: 4H Assay for Eotaxin 3 Biomarker Activity (AID 2283000); settings: primary human endothelial cells (HUVEC); actives raise or lower the signal
Outline: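 Eotaxin-3 (CCL26) levels were measured by ELISA in HUVEC primary cultures 24 h post-dosing. Gain or loss of signal was fitted in both directions, with DMSO serving as baseline and negative control.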

[19] = ATG_M_06_TRANS: Attagene TRANS-FACTORIAL HepG2 Assay for M06 Transcription Factor (Internal Marker) (AID 2282983; active means hit-call score of the fitted dose curve at least 0.9, where 1 is the maximum;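 further: reporter transcript level by RT-PCR then capillary electrophoresis fluorescence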); settings: HepG2 Attagene TRANS M06 internal marker reporter
Outline: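 HepG2 cells transiently transfected with GAL4-UAS multiple reporter units, dosed 24 h. Reporter RNA reverse-transcribed, PCR-amplified, 6-FAM-labeled, HpaI-digested and quantified by capillary electrophoresis; this internal-marker signal fitted upward relative to DMSO.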

[20] = ATG_NFI_CIS: Attagene CIS-FACTORIAL HepG2 Assay for human Nuclear Factor I (NFI) (AID 2282989); settings: HepG2 cis-regulatory reporter, NFI response element transcription; actives raise or lower the signal
Outline: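 HepG2, transient MRTU, 24 h exposure; RNA→cDNA→PCR→FAM label→HpaI→CE fluorescence. Bidirectional fit, DMSO = baseline.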

Measured: AC50

Oxysterols receptor LXR-beta (Homo sapiens), sequence (P55055 whole entry, looked up, the tested form may be a part): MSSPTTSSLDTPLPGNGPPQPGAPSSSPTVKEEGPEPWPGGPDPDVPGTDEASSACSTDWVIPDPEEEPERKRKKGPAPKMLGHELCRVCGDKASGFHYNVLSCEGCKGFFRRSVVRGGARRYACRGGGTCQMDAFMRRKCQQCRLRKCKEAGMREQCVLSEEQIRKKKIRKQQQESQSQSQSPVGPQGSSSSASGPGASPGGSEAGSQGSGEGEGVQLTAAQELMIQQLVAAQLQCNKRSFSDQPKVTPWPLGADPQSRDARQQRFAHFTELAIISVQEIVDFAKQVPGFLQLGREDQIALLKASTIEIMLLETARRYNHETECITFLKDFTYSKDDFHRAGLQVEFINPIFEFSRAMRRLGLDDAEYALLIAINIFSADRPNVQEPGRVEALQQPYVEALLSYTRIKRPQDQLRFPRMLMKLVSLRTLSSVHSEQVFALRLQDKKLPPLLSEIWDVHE
Bile acid receptor (Homo sapiens), sequence (Q96RI1 whole entry, looked up, the tested form may be a part): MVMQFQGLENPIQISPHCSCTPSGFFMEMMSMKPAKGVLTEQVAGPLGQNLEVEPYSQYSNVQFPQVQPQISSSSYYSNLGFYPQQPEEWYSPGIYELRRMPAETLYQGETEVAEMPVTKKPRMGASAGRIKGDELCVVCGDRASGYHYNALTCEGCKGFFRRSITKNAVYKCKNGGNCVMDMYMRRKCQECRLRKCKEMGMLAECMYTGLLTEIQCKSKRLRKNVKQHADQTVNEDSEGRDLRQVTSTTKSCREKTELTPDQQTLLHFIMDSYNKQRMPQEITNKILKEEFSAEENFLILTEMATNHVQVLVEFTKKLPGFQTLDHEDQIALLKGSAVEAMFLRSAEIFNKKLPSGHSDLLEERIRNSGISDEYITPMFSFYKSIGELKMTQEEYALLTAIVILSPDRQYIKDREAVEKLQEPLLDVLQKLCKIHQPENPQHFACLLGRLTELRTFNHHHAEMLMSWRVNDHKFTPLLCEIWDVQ
Glucocorticoid receptor (Homo sapiens), sequence (P04150 whole entry, looked up, the tested form may be a part): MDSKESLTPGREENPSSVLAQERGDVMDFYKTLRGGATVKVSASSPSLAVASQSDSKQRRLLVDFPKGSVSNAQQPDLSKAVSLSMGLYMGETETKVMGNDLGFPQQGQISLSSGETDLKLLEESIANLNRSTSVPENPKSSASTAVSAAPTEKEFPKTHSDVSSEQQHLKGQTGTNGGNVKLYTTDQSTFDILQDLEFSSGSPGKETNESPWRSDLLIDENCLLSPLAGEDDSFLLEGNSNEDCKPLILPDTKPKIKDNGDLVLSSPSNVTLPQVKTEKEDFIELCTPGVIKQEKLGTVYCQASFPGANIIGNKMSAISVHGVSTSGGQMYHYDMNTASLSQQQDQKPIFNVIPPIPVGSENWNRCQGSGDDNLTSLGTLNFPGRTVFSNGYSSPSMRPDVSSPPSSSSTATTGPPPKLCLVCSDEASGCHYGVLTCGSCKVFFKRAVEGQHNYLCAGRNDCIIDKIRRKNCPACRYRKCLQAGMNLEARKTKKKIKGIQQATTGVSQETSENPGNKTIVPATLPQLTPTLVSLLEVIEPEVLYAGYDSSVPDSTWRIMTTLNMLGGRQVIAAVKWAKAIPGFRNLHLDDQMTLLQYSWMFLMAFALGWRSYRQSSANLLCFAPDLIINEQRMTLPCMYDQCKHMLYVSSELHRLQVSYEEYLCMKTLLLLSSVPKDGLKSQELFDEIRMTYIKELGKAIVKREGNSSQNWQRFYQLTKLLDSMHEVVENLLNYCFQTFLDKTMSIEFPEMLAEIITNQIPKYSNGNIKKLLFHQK
Transcriptional activator Myb (Homo sapiens), sequence (P10242 whole entry, looked up): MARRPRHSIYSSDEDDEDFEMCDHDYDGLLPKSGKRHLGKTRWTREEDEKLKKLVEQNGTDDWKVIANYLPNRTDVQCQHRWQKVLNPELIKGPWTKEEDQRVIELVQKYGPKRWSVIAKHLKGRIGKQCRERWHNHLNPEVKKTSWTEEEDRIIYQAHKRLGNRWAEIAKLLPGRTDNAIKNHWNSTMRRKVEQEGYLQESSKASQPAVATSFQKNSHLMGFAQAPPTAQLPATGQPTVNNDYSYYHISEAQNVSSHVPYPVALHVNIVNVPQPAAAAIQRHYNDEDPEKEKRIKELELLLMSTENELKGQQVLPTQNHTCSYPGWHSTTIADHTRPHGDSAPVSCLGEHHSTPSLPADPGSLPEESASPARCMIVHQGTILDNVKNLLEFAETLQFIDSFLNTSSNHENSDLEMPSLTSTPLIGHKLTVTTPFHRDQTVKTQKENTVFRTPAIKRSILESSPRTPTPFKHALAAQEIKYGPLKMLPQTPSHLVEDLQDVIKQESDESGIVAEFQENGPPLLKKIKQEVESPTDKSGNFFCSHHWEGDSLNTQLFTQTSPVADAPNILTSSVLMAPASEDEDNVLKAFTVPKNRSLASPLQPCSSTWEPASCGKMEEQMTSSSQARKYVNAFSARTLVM
Myc proto-oncogene protein (Homo sapiens), sequence (P01106 whole entry, looked up): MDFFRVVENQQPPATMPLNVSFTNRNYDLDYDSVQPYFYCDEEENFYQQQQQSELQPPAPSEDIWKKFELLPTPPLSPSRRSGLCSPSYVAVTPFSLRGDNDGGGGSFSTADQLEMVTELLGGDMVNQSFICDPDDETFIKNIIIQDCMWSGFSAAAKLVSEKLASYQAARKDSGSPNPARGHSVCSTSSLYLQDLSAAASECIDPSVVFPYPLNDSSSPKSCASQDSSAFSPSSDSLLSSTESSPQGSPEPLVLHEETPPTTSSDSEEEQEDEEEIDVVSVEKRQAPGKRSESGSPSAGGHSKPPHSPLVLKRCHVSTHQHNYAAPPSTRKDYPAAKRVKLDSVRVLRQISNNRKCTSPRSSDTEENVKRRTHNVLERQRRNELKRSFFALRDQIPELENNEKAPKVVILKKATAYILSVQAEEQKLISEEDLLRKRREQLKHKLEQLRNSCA
Cellular tumor antigen p53 (Homo sapiens), sequence (P04637 whole entry, looked up): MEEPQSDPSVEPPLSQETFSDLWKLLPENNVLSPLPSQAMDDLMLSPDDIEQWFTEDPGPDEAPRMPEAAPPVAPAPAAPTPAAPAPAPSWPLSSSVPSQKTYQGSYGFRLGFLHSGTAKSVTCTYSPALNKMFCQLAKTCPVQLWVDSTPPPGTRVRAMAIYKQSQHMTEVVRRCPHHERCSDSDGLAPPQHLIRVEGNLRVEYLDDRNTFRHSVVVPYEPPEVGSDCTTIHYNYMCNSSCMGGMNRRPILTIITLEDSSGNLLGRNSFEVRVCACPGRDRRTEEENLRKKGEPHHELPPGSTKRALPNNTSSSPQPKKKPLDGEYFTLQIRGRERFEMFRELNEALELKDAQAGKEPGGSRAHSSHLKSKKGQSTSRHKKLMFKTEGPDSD
Nuclear respiratory factor 1 (Homo sapiens), sequence (Q16656 whole entry, looked up): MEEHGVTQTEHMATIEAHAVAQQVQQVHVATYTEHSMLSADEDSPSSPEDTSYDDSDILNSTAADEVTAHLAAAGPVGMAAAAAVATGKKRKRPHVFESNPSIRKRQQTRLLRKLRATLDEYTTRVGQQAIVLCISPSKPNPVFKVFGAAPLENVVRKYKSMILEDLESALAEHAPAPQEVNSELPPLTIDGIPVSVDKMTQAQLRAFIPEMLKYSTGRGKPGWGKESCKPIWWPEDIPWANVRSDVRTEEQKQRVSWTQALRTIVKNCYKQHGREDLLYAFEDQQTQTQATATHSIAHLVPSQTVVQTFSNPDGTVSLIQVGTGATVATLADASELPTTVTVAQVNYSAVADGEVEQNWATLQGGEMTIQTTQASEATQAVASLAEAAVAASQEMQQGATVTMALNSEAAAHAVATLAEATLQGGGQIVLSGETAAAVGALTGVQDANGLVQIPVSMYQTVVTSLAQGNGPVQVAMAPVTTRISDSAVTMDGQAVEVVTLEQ
Oxysterols receptor LXR-alpha (Homo sapiens), sequence (Q13133 whole entry, looked up, the tested form may be a part): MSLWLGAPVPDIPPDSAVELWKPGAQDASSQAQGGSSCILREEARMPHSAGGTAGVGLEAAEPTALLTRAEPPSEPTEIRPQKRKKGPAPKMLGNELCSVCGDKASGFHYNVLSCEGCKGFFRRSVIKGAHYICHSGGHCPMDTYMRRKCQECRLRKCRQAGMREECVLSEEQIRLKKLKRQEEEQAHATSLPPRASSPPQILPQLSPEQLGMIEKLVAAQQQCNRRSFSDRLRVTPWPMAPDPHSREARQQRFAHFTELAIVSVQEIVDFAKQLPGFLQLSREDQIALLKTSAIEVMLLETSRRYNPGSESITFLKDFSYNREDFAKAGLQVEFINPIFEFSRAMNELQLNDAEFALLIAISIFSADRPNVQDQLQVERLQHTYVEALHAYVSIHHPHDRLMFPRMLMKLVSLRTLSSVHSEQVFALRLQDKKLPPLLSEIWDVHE
Hepatocyte nuclear factor 4-alpha (Homo sapiens), sequence (P41235 whole entry, looked up, the tested form may be a part): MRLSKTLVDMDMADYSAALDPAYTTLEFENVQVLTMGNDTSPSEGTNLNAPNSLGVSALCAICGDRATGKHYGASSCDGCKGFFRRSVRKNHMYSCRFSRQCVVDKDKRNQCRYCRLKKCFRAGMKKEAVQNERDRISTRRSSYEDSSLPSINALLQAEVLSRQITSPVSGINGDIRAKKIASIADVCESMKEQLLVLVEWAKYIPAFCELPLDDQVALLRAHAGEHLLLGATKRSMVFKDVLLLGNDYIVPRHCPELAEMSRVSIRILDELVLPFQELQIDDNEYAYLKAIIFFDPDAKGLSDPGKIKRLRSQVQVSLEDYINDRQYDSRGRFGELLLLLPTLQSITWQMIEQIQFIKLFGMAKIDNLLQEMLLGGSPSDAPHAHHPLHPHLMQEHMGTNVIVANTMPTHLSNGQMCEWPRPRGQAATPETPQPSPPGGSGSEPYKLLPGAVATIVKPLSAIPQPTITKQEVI

Cc1ccc(C2OC[C@@H]3OC(c4ccc(C)cc4)O[C@H]([C@H](O)CO)[C@@H]3O2)cc1 (some centres not stated)
active: [11] 100 µM
not listed: [14] | [15] | [16] | [17] | [18] | [19] | [20]
inactive: all other assays above

c1ccc2c(c1)ccc1cc3c(ccc4ccccc43)cc12
active: [11] 0.12 µM | [15] 15 nM and 41.3 nM | [18] 15 nM and 37.3 nM
not listed: [10] | [19] | [20]
inactive: all other assays above

CCOC(F)(F)C(F)(F)C(F)(F)C(F)(F)F
not listed: [4] | [5] | [9] | [14] | [15] | [16] | [17] | [18]
inactive: all other assays above

Cc1cnc(NC(=O)C2=C(O)c3ccccc3S(=O)(=O)N2C)s1
not listed: [4] | [5] | [15] | [16] | [17] | [18] | [19]
inactive: all other assays above

Cc1cccc(N(C)C(=S)Oc2ccc3ccccc3c2)c1
active: [7] 44.1 µM
not listed: [4] | [11] | [15] | [16] | [17] | [18]
inactive: all other assays above

CCCCCCCCCCc1ccccc1
active: [12] 53.6 µM
not listed: [3] | [5] | [11] | [15] | [16] | [17] | [18]
inactive: all other assays above

O=C1CCCC1
inactive: [1] | [4] | [6] | [7] | [20] | [9] | [10] | [11] | [12] | [13]

CC(C)c1ccc2cc(C(C)C)ccc2c1
inactive: [1] | [4] | [19] | [7] | [14] | [20] | [9] | [10]
active: [11] 100 µM

C=CCOCC(O)CCl (configuration not stated)
active: [11] 63 µM
not listed: [2] | [4] | [9] | [14]
inactive: all other assays above
